Source: PubChem BioAssay AID1159580 (chemical genetic matrix, 2015)
Screen size: about 5,500 compounds; about 2,000 (36%) were called active. Roughly 18% stayed inconclusive and do not appear here. No stated cut-off is given here; in the data, active means normalized growth mostly below about 0.91 (no sharp cut-off); inconclusive means no clear call, values can overlap the other calls; inactive means mostly above about 0.92. The list shows a part of the results.

Test: chemical genetic growth profiling, strain panel (AID 1159580);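 further: tested at 20 µM; growth read once vehicle control cultures reached saturation at 30 °C; 1 = growth at the plate median or of vehicle wells; lower values mean less growth of the strain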
Settings: growth OD

Measured: normalized growth

C[C@@H]([C@H](O)c1ccccc1)N(C)C
inactive: S. cerevisiae deletion strains, locus YAL013W, strain DEP1, hits give low values 1.01 | S. cerevisiae deletion strains, locus YAL021C, strain ccr4, hits give low values 1.01 | S. cerevisiae deletion strains, locus YAL026C, strain drs2, hits give low values 1.01 | S. cerevisiae deletion strains, locus YAL030W, strain snc1, hits give low values 1.02 | S. cerevisiae deletion strains, locus YBL061C, strain skt5, hits give low values 1.01 | S. cerevisiae deletion strains, locus YBR009C, strain hhf1, hits give low values 1.01 | S. cerevisiae deletion strains, locus YBR021W, strain FUR4, hits give low values 0.983 | S. cerevisiae deletion strains, locus YBR023C, strain chs3, hits give low values 1.01 | S. cerevisiae deletion strains, locus YBR171W, strain sec66, hits give low values 1.03 | S. cerevisiae deletion strains, locus YBR229C, strain ROT2, hits give low values 1 | S. cerevisiae deletion strains, locus YBR231C, strain swc5, hits give low values 1.01 | S. cerevisiae deletion strains, locus YBR279W, strain paf1, hits give low values 1.02 | S. cerevisiae deletion strains, locus YCL011C, strain gbp2, hits give low values 1.01 | S. cerevisiae deletion strains, locus YCL016C, strain dcc1, hits give low values 1.01 | S. cerevisiae deletion strains, locus YCL029C, strain bik1, hits give low values 1 | S. cerevisiae deletion strains, locus YCL061C, strain MRC1, hits give low values 1.01 | S. cerevisiae deletion strains, locus YCL069W, strain vba3, hits give low values 1.01 | S. cerevisiae deletion strains, locus YCR088W, strain abp1, hits give low values 1.01 | S. cerevisiae deletion strains, locus YDL005C, strain med2, hits give low values 1.02 | S. cerevisiae deletion strains, locus YDL035C, strain GPR1, hits give low values 1.02 | S. cerevisiae deletion strains, locus YDL040C, strain nat1, hits give low values 1.02 | S. cerevisiae deletion strains, locus YDL074C, strain BRE1, hits give low values 0.999 | S. cerevisiae deletion strains, locus YDL101C, strain DUN1, hits give low values 1 | S. cerevisiae deletion strains, locus YDL134C, strain PPH21, hits give low values 1 | S. cerevisiae deletion strains, locus YDL185W, strain tfp1, hits give low values 1.01 | S. cerevisiae deletion strains, locus YDL192W, strain arf1, hits give low values 1.02 | S. cerevisiae deletion strains, locus YDR001C, strain nth1, hits give low values 1.01 | S. cerevisiae deletion strains, locus YDR069C, strain doa4, hits give low values 1.03 | S. cerevisiae deletion strains, locus YDR101C, strain arx1, hits give low values 0.981 | S. cerevisiae deletion strains, locus YDR137W, strain rgp1, hits give low values 0.984 | S. cerevisiae deletion strains, locus YDR150W, strain NUM1, hits give low values 1.01 | S. cerevisiae deletion strains, locus YDR159W, strain sac3, hits give low values 1.03 | S. cerevisiae deletion strains, locus YDR162C, strain NBP2, hits give low values 1.02 | S. cerevisiae deletion strains, locus YDR195W, strain ref2 1.01 | S. cerevisiae deletion strains, locus YDR297W, strain sur2, hits give low values 1.01 | S. cerevisiae deletion strains, locus YDR318W, strain mcm21, hits give low values 1.01 | S. cerevisiae deletion strains, locus YDR334W, strain swr1, hits give low values 1.02 | S. cerevisiae deletion strains, locus YDR335W, strain msn5, hits give low values 1.03 | S. cerevisiae deletion strains, locus YDR388W, hits give low values 1.01 | S. cerevisiae deletion strains, locus YDR392W, strain spt3, hits give low values 1.03 | S. cerevisiae deletion strains, locus YDR502C, strain sam2, hits give low values 1.01 | S. cerevisiae deletion strains, locus YEL003W, strain gim4, hits give low values 1.02 | S. cerevisiae deletion strains, locus YEL037C, strain rad23, hits give low values 1.01 | S. cerevisiae deletion strains, locus YEL061C, strain CIN8 (second series), hits give low values 1.01 | S. cerevisiae deletion strains, locus YEL061C, strain CIN8, hits give low values 1.01 | S. cerevisiae deletion strains, locus YER015W, strain faa2, hits give low values 1.01 | S. cerevisiae deletion strains, locus YER016W, strain bim1, hits give low values 1.02 | S. cerevisiae deletion strains, locus YER110C, hits give low values 1.01 | S. cerevisiae deletion strains, locus YER111C, strain swi4, hits give low values 1.01 | S. cerevisiae deletion strains, locus YER155C, strain BEM2 (second series), hits give low values 1.03 | S. cerevisiae deletion strains, locus YER155C, strain BEM2, hits give low values 1 | S. cerevisiae deletion strains, locus YER167W, strain BCK2, hits give low values 1.01 | S. cerevisiae deletion strains, locus YFR010W, strain ubp6, hits give low values 1.02 | S. cerevisiae deletion strains, locus YGL078C, strain dbp3, hits give low values 1.01 | S. cerevisiae deletion strains, locus YGL086W, strain mad1, hits give low values 0.997 | S. cerevisiae deletion strains, locus YGL167C, strain pmr1, hits give low values 0.956 | S. cerevisiae deletion strains, locus YGL173C, strain kem1, hits give low values 1.01 | S. cerevisiae deletion strains, locus YGL227W, strain vid30, hits give low values 1.01 | S. cerevisiae deletion strains, locus YGL240W, strain doc1, hits give low values 1.01 | S. cerevisiae deletion strains, locus YGL248W, strain PDE1, hits give low values 1 | S. cerevisiae deletion strains, locus YGL253W, strain hxk2, hits give low values 1.02 | S. cerevisiae deletion strains, locus YGR078C, strain PAC10, hits give low values 1.02 | S. cerevisiae deletion strains, locus YGR135W, strain pre9, hits give low values 1.03 | S. cerevisiae deletion strains, locus YGR252W, strain gcn5, hits give low values 1.02 | S. cerevisiae deletion strains, locus YHR013C, strain ard1, hits give low values 1.05 | S. cerevisiae deletion strains, locus YHR027C, strain rpn1, hits give low values 1.01 | S. cerevisiae deletion strains, locus YHR030C, strain SLT2, hits give low values 1.02 | S. cerevisiae deletion strains, locus YHR079C, strain IRE1 (second series), hits give low values 1.01 | S. cerevisiae deletion strains, locus YHR094C, strain hxt1, hits give low values 1.01 | S. cerevisiae deletion strains, locus YHR129C, strain ARP1, hits give low values 1.01 | S. cerevisiae deletion strains, locus YHR142W, strain chs7, hits give low values 1.01 | S. cerevisiae deletion strains, locus YHR200W, strain rpn10, hits give low values 1 | S. cerevisiae deletion strains, locus YIL066C, strain RNR3, hits give low values 1 | S. cerevisiae deletion strains, locus YIL073C, strain SPO22, hits give low values 1.05 | S. cerevisiae deletion strains, locus YIL125W, strain kgd1, hits give low values 1 | S. cerevisiae deletion strains, locus YIR030C, strain dcg1, hits give low values 1.01 | S. cerevisiae deletion strains, locus YJL092W, strain hpr5, hits give low values 1.01 | S. cerevisiae deletion strains, locus YJL095W, strain BCK1 (second series), hits give low values 1.02 | S. cerevisiae deletion strains, locus YJL095W, strain BCK1, hits give low values 0.996 | S. cerevisiae deletion strains, locus YJL115W, strain asf1, hits give low values 1.02 | S. cerevisiae deletion strains, locus YJL129C, strain trk1, hits give low values 1.03 | S. cerevisiae deletion strains, locus YJL134W, strain LCB3, hits give low values 1.01 | S. cerevisiae deletion strains, locus YJL154C, strain vps35, hits give low values 1.02 | S. cerevisiae deletion strains, locus YJL164C, strain tpk1, hits give low values 1.02 | S. cerevisiae deletion strains, locus YJL166W, strain qcr8, hits give low values 1.02 | S. cerevisiae deletion strains, locus YJL168C, strain set2, hits give low values 1 | S. cerevisiae deletion strains, locus YJL187C, strain SWE1 (second series), hits give low values 0.993 | S. cerevisiae deletion strains, locus YJL187C, strain SWE1, hits give low values 1.02 | S. cerevisiae deletion strains, locus YJR043C, strain POL32, hits give low values 1.01 | S. cerevisiae deletion strains, locus YJR075W, strain HOC1, hits give low values 1 | S. cerevisiae deletion strains, locus YKL009W, strain mrt4, hits give low values 1.02 | S. cerevisiae deletion strains, locus YKL068W, hits give low values 1 | S. cerevisiae deletion strains, locus YKL085W, strain MDH1 (second series), hits give low values 1.02 | S. cerevisiae deletion strains, locus YKL085W, strain MDH1, hits give low values 1.02 | S. cerevisiae deletion strains, locus YKL160W, strain elf1, hits give low values 1.01 | S. cerevisiae deletion strains, locus YKL190W, strain CNB1, hits give low values 1.02 | S. cerevisiae deletion strains, locus YKR001C, strain vps1, hits give low values 1 | S. cerevisiae deletion strains, locus YKR026C, strain gcn3, hits give low values 1.01 | S. cerevisiae deletion strains, locus YKR091W, strain srl3, hits give low values 1.01 | S. cerevisiae deletion strains, locus YLL001W, strain dnm1, hits give low values 1.01 | S. cerevisiae deletion strains, locus YLL026W, hits give low values 1.01 | S. cerevisiae deletion strains, locus YLL041C, strain sdh2, hits give low values 1.02 | S. cerevisiae deletion strains, locus YLR027C, strain aat2, hits give low values 1.01 | S. cerevisiae deletion strains, locus YLR039C, strain RIC1, hits give low values 1.03 | S. cerevisiae deletion strains, locus YLR058C, strain SHM2, hits give low values 1.01 | S. cerevisiae deletion strains, locus YLR102C, strain apc9, hits give low values 1 | S. cerevisiae deletion strains, locus YLR221C, strain rsa3, hits give low values 1.01 | S. cerevisiae deletion strains, locus YLR258W, strain gsy2, hits give low values 1.01 | S. cerevisiae deletion strains, locus YLR262C, strain YPT6 (second series), hits give low values 1 | S. cerevisiae deletion strains, locus YLR262C, strain YPT6, hits give low values 1 | S. cerevisiae deletion strains, locus YLR268W, strain sec22, hits give low values 1.01 | S. cerevisiae deletion strains, locus YLR320W, strain mms22, hits give low values 1.02 | S. cerevisiae deletion strains, locus YLR330W, strain CHS5, hits give low values 1.01 | S. cerevisiae deletion strains, locus YLR342W, strain FKS1 (second series), hits give low values 1.03 | S. cerevisiae deletion strains, locus YLR342W, strain FKS1, hits give low values 1.02 | S. cerevisiae deletion strains, locus YLR357W, strain rsc2, hits give low values 1.04 | S. cerevisiae deletion strains, locus YLR370C, strain arc18, hits give low values 1.01 | S. cerevisiae deletion strains, locus YLR371W, strain rom2, hits give low values 1 | S. cerevisiae deletion strains, locus YLR384C, strain iki3, hits give low values 1.02 | S. cerevisiae deletion strains, locus YLR418C, strain cdc73, hits give low values 1.04 | S. cerevisiae deletion strains, locus YML016C, strain PPZ1, hits give low values 1.01 | S. cerevisiae deletion strains, locus YML032C, strain rad52, hits give low values 1 | S. cerevisiae deletion strains, locus YML120C, strain ndi1, hits give low values 1.02 | S. cerevisiae deletion strains, locus YML124C, strain tub3, hits give low values 1.01 | S. cerevisiae deletion strains, locus YMR058W, strain fet3, hits give low values 1.02 | S. cerevisiae deletion strains, locus YMR078C, strain ctf18, hits give low values 1.01 | S. cerevisiae deletion strains, locus YMR125W, strain sto1, hits give low values 1.02 | S. cerevisiae deletion strains, locus YMR129W, hits give low values 1.02 | S. cerevisiae deletion strains, locus YMR205C, strain PFK2, hits give low values 1.02 | S. cerevisiae deletion strains, locus YMR223W, strain ubp8, hits give low values 1.04 | S. cerevisiae deletion strains, locus YMR231W, strain pep5, hits give low values 1.01 | S. cerevisiae deletion strains, locus YMR307W, strain GAS1, hits give low values 1.02 | S. cerevisiae deletion strains, locus YNL067W, strain RPL9B, hits give low values 0.999 | S. cerevisiae deletion strains, locus YNL071W, strain lat1, hits give low values 1.01 | S. cerevisiae deletion strains, locus YNL153C, strain GIM3, hits give low values 0.985 | S. cerevisiae deletion strains, locus YNL209W, strain ssb2, hits give low values 1.02 | S. cerevisiae deletion strains, locus YNL233W, strain BNI4, hits give low values 0.982 | S. cerevisiae deletion strains, locus YNL248C, strain rpa49, hits give low values 1 | S. cerevisiae deletion strains, locus YNL250W, strain rad50, hits give low values 1.05 | S. cerevisiae deletion strains, locus YNL271C, strain bni1, hits give low values 1.01 | S. cerevisiae deletion strains, locus YNL298W, strain CLA4, hits give low values 1.02 | S. cerevisiae deletion strains, locus YNL307C, strain MCK1, hits give low values 1.01 | S. cerevisiae deletion strains, locus YNL322C, strain KRE1 (second series), hits give low values 1 | S. cerevisiae deletion strains, locus YNR049C, strain mso1, hits give low values 1.01 | S. cerevisiae deletion strains, locus YNR052C, strain pop2, hits give low values 1 | S. cerevisiae deletion strains, locus YOL006C, strain TOP1, hits give low values 1 | S. cerevisiae deletion strains, locus YOL012C, strain htz1 0.634 | S. cerevisiae deletion strains, locus YOL147C, strain pex11, hits give low values 1.01 | S. cerevisiae deletion strains, locus YOR001W, strain rrp6, hits give low values 1.01 | S. cerevisiae deletion strains, locus YOR061W, strain CKA2, hits give low values 1.01 | S. cerevisiae deletion strains, locus YOR069W, strain VPS5, hits give low values 1 | S. cerevisiae deletion strains, locus YOR070C, strain gyp1, hits give low values 1.02 | S. cerevisiae deletion strains, locus YOR080W, strain dia2, hits give low values 1.03 | S. cerevisiae deletion strains, locus YOR083W, strain WHI5, hits give low values 1.02 | S. cerevisiae deletion strains, locus YOR106W, strain vam3, hits give low values 1.01 | S. cerevisiae deletion strains, locus YOR136W, strain idh2, hits give low values 1 | S. cerevisiae deletion strains, locus YOR144C, strain elg1, hits give low values 1.01 | S. cerevisiae deletion strains, locus YOR184W, strain ser1, hits give low values 1.01 | S. cerevisiae deletion strains, locus YOR265W, strain rbl2, hits give low values 1.02 | S. cerevisiae deletion strains, locus YOR270C, strain vph1, hits give low values 1.03 | S. cerevisiae deletion strains, locus YOR290C, strain snf2, hits give low values 1.01 | S. cerevisiae deletion strains, locus YOR316C, strain cot1, hits give low values 1.01 | S. cerevisiae deletion strains, locus YPL051W, strain arl3, hits give low values 1.01 | S. cerevisiae deletion strains, locus YPL078C, strain atp4, hits give low values 1.02 | S. cerevisiae deletion strains, locus YPL106C, strain sse1, hits give low values 1.03 | S. cerevisiae deletion strains, locus YPL240C, strain hsp82, hits give low values 1.02 | S. cerevisiae deletion strains, locus YPR119W, strain clb2, hits give low values 1.01 | S. cerevisiae deletion strains, locus YPR141C, strain kar3, hits give low values 1 | S. cerevisiae deletion strains, locus YPR163C, strain tif3, hits give low values 1.01 | S. cerevisiae deletion strains, locus YPR167C, strain met16, hits give low values 1 | S. cerevisiae deletion strains, strain wtn01, hits give low values 1.01 | S. cerevisiae strains, strain wild type, hits give low values 1.01
